Holding throughout (details): Compound Concentration (nM):1000
The test system of assay [1] is BRSK2.
Assay [2] relates to BTK.
Assay [3] has as its system BUB1.
Assay [4] relates to T1, CAMK1B.
T1 construct: gene PNCK

Assay [5] has as its system CAMK1D.
For assay [6], the system named is CAMK1G.
In assay [7] the test system is CAMK1.
The subject of assay [8] is CAMK2A.
The subject of assay [9] is CAMK2B.
For assay [10], the system named is CAMK2D.
The test system of assay [11] is CAMK2G.
For assay [12], the system named is CAMK4.
Assay [13] has as its system CAMKK1.
Assay [14] has as its system CAMKK2.
Assay [15] relates to CASK.
Assay [16] concerns T2, CDC2L1.
T2 construct: gene CDK11B

Assay [17] has as its system CDC2L2.
Assay [18] has as its system T3, CDC2L5.
T3 construct: gene CDK13

The test system of assay [19] is T4, CDK11.
T4 construct: gene CDK19

The subject of assay [20] is CDK2.
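Further: KINOMEscan scanMAX binding as percent activity remaining versus control; lower means stronger binding.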

In the case of `COc1ccc(COc2ccc(Cc3cnc(N)nc3N)cc2OC)cc1` [GW632580X], the “Percent Control” value in assay [1] is 55%; in assay [2] it was 96%; in assay [3], 100%; in assay [4], 100%; in assay [5] it was 95%; in assay [6], 96%. The “Percent Control” value was 100% in assay [7]; 90% in assay [8]; 96% in assay [9]; 89% in [10]; 99% in assay [11]; 100% in [12]. In addition, the “Percent Control” value is 95% in assay [13]; 98% in assay [14]; 98% in assay [15]; 97% in assay [16]; 75% in assay [17]; 72% in assay [18]. Besides, the “Percent Control” value in [19] came to 89%; in assay [20], 100%.
Take `NS(=O)(=O)c1ccc(N/N=C2\C(=O)Nc3ccc(C(=O)NCc4ccncc4)cc32)cc1` [GW300657X]: the “Percent Control” value in [1] is 94%; in [2], 89%; in assay [3], 49%; in [4], 70%; in assay [5], 80%; in [6], 88%. In addition, the “Percent Control” value was 85% in assay [7]; 66% in [8]; 78% in [9]; 81% in assay [10]; 82% in assay [11]; 100% in assay [12]. Also, the “Percent Control” value is 45% in assay [13]; 65% in assay [14]; 78% in assay [15]; 100% in [16]; 82% in assay [17]; 24% in assay [18]. In addition, the “Percent Control” value stood at 100% in assay [19] and 39% in [20].
With `O=C1Nc2ccc(C(=O)c3ccco3)cc2C1=Cc1cc(Cl)c(O)c(Cl)c1` [GW406108X], the “Percent Control” value is 100% in assay [1]; 87% in assay [2]; 50% in assay [3]; 100% in [4]; 81% in assay [5]; 77% in assay [6]. Also, the “Percent Control” value is 63% in [7]; 25% in assay [8]; 44% in [9]; 55% in assay [10]; 77% in [11]; 100% in [12]. Further, the “Percent Control” value in assay [13] was 43%; in assay [14], 31%; in [15] it was 87%; in [16], 100%; in assay [17] it was 98%; in [18], 99%. Further, the “Percent Control” value in [19] and in assay [20] was 100% throughout.
As for `CN(C)CCNC(=O)Nc1ccc(N(C)c2ccnc(Nc3ccc(CS(C)(=O)=O)cc3)n2)cc1.Cl` [GW830900A], the “Percent Control” value in assay [1] is 96%; in [2] it was 74%; in [3], 55%; in assay [4] it was 93%; in assay [5], 91%; in assay [6], 100%. For the same compound, the “Percent Control” value in [7] was 100%; in [8], 92%; in assay [9], 84%; in [10] it was 93%; in [11] it was 100%; in [12], 100%. The “Percent Control” value in assay [13] was 99%; in assay [14] it was 93%; in assay [15], 91%; in assay [16] it was 100%; in [17], 89%; in assay [18], 100%. Also, the “Percent Control” value is listed as 100% in assay [19] and 98% in assay [20].
With `NS(=O)(=O)c1ccc(N/N=C2\C(=O)Nc3ccc(Cl)cc32)cc1` [GW280670X], the “Percent Control” value is 86% in [1]; 100% in [2]; 100% in assay [3]; 100% in assay [4]; 100% in [5]; 100% in [6]. Moreover, the “Percent Control” value in assay [7], in assay [8], in [9], in assay [10], in assay [11] and in assay [12] was 100% each time. The “Percent Control” value in assay [13], in assay [14], in assay [15], in assay [16], in [17] and in assay [18] was 100% throughout. Also, the “Percent Control” value in assay [19] was found to be 100%; in [20], 83%.
Take `COC(=O)Nc1nc2ccc(Oc3ccc(NC(=O)Nc4cc(C(F)(F)F)ccc4F)cc3)cc2s1.Cl` [GW693917A]: the “Percent Control” value in [1] was 93%; in assay [2] it was 72%; in assay [3], 65%; in assay [4], 75%; in assay [5] it was 90%; in assay [6], 100%. In addition, the “Percent Control” value in assay [7] is 88%; in assay [8], 93%; in assay [9], 88%; in assay [10] it was 98%; in [11], 100%; in assay [12], 100%. Also, the “Percent Control” value in assay [13] was 100%; in assay [14], 100%; in [15], 93%; in assay [16], 98%; in assay [17], 78%; in assay [18], 19%. The figures for the “Percent Control” value in assay [19] and in assay [20] were 5.3% and 65%, respectively.
For `NS(=O)(=O)c1ccc(N/N=C2\C(=O)Nc3ccc(C(=O)NCCc4c[nH]cn4)cc32)cc1` [GW300660X], the “Percent Control” value was 89% in assay [1]; 100% in assay [2]; 54% in [3]; 85% in assay [4]; 100% in [5]; 100% in assay [6]. The “Percent Control” value in [7], in assay [8], in [9], in assay [10], in [11] and in [12] was 100% in each case. The “Percent Control” value in [13] was 100%; in assay [14], 100%; in assay [15] it was 100%; in assay [16], 100%; in assay [17], 100%; in assay [18] it was 79%. Further, in [19], the “Percent Control” value was 100%.
In the case of `Nc1ncnc2occ(-c3ccc(NC(=O)Nc4cc(C(F)(F)F)ccc4F)cc3)c12` [GW770249X], the “Percent Control” value in assay [1] was 88%; in assay [2] it was 87%; in [3], 98%; in assay [4] it was 94%; in assay [5], 93%; in [6], 94%. For the same compound, the “Percent Control” value is 77% in assay [7]; 100% in [8]; 100% in assay [9]; 100% in [10]; 92% in assay [11]; 100% in [12]. Also, the “Percent Control” value in assay [13] was 97%; in assay [14], 82%; in assay [15], 95%; in assay [16], 99%; in assay [17], 68%; in assay [18], 1.4%. In addition, the “Percent Control” value in [19] came to 0%; in [20] it was 38%.
For the compound `COc1cc(N2CCN(C(C)C)CC2)ccc1Nc1nc(Nc2ccc(F)cc2C(=O)NC[C@@H](O)CO)c2cc[nH]c2n1` [GSK1392956A], the “Percent Control” value in [1] was 100%; in assay [2] it was 100%; in assay [3] it was 88%; in assay [4], 60%; in assay [5], 40%; in [6], 75%. The “Percent Control” value was 73% in assay [7]; 69% in [8]; 64% in [9]; 87% in assay [10]; 90% in assay [11]; 57% in assay [12]. The “Percent Control” value is 79% in assay [13]; 45% in assay [14]; 78% in [15]; 100% in assay [16]; 100% in assay [17]; 64% in [18]. Besides, the results for the “Percent Control” value in [19] and in assay [20] were 91% and 86%, respectively.

Values taken from article PMC7826789 (International Journal of Molecular Sciences, 2021).
